The source of these data is PubChem BioAssay AID1259341 (Broad Institute, 2017).

Molecules are shown by their SMILES. Calls of active or inactive are those of the source.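 How the source made its calls: active means activity change under -35% in any replicate well, with more than 20 beads read in that well; inactive means the rest.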

This test deals with Caspase recruitment domain-containing protein 9 (Homo sapiens) + E3 ubiquitin-protein ligase TRIM62 (Homo sapiens) (UniProt Q9H257+Q9BVG3). The test is described as follows: CARD9/TRIM62 protein interaction inhibitors – cell lysate, HEK293FT lysates, Luminex bead ELISA, primary screen (AID 1259341).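 Further: PE anti-Flag signal of Flag-CARD9 captured by myc-TRIM62 beads.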 Conditions: PE fluorescence, stronger effect = lower value, concentration not given here.
Caspase recruitment domain-containing protein 9 (Homo sapiens) + E3 ubiquitin-protein ligase TRIM62 (Homo sapiens), sequence (Q9BVG3 whole entry, looked up, the tested form may be a part): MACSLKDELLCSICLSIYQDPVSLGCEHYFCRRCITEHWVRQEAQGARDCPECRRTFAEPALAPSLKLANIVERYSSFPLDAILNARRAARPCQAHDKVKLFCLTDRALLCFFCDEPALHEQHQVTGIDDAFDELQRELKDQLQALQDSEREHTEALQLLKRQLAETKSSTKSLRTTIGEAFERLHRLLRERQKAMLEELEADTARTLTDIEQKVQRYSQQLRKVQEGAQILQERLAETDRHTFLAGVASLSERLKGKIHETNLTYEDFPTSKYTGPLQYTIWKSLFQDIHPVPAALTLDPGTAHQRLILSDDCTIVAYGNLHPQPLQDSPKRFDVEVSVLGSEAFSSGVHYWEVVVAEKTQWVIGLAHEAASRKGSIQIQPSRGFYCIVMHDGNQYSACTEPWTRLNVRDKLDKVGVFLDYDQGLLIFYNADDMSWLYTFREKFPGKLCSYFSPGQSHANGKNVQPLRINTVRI
Caspase recruitment domain-containing protein 9 (Homo sapiens) + E3 ubiquitin-protein ligase TRIM62 (Homo sapiens), sequence (Q9H257 whole entry, looked up, the tested form may be a part): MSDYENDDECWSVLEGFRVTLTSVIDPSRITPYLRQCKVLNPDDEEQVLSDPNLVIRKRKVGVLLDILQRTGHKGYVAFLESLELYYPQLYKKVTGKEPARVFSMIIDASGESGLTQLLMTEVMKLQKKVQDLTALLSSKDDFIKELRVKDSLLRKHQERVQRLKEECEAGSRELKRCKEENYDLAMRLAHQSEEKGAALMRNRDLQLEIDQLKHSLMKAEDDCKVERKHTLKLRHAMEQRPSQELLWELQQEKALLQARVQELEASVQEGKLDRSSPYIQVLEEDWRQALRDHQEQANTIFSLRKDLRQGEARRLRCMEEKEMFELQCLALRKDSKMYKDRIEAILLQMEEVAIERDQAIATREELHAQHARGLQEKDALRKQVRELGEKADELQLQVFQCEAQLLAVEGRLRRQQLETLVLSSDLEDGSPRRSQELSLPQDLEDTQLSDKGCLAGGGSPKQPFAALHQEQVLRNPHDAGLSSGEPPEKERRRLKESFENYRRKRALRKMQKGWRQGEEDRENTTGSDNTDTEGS
Regarding `N#CCSc1nc2c(c(=O)n1Cc1ccco1)C1(CCCC1)Cc1ccccc1-2`, the activity change, negative = inhibition is -5.29% (inactive).
For `Cc1ccc(N2NC(c3ccc(Br)cc3)=CCC2=O)cc1`, the activity change, negative = inhibition was -5.75% (inactive).
As to `Cc1nc2ccccc2nc1CSCc1ccco1`, the activity change, negative = inhibition was 1.2% (inactive).
Next, `NC(=O)C1(N2CCCCC2)CCN(c2ccc(NC(=O)c3cccc(Cl)c3)cc2C(=O)O)CC1`: -49% (active); `Cc1cc(C(=O)NCc2ccco2)on1`: -1% (inactive); `c1coc(-c2cn3ccc4ccccc4c3n2)c1`: -1.55% (inactive).
Next, `Cc1noc(C)c1S(=O)(=O)Nc1ccc2c(c1)C(=O)N([C@H](C)CO)C[C@H](C)[C@@H](CN(C)C(=O)C1CCCCC1)OCCCC[C@H](C)O2`: 7.66% (inactive); `O=C(Nc1nncs1)c1cc(-c2ccco2)nc2ccccc12`: -5.26% (inactive); `CCOc1cc2c(C#N)c(N3CCNCC3)nc(N)c2c(N)n1`: -2.85% (inactive).
Turning to `CCOC(=O)c1ccc(-c2ccc(C3CC(=O)Nc4cc5c(cc43)OCCO5)o2)cc1` (stereo unspecified), the activity change, negative = inhibition was -0.752% (inactive).
`O=C(COC(=O)c1cc(-c2ccco2)nc2ccccc12)NCc1ccccc1`: the activity change, negative = inhibition is -1.75% (inactive).
Take `NC(=O)C1(N2CCCCC2)CCN(c2ncc(NC(=O)c3ccc(Cl)cc3)cc2C(=O)O)CC1`: the activity change, negative = inhibition is -54.5% (active).
The value for `CN(C)c1ccc(CN2C[C@H]3CC[C@@H]2CN(C(=O)c2ccncc2)C3)cn1` was 1.51% (inactive); that for `O=C(COc1cccnc1[N+](=O)[O-])c1ccc(Cl)s1` was -9.96% (inactive).
The value for `O=C(Nc1nc(-c2nc3ccccc3s2)cs1)c1ccco1` was 1.21% (inactive).
Turning to `Cc1ccc(C)n1NC(=O)c1ccccc1O`, the activity change, negative = inhibition is 1.19% (inactive).
`NC(=O)C1(N2CCCCC2)CCN(c2ncc(NC(=O)c3ccccc3F)cc2C(=O)O)CC1`: the activity change, negative = inhibition was -10.2% (inactive).
Consider `O=C(O)Cc1c[nH]c2cccc(O)c12`, for which the activity change, negative = inhibition was 0.751% (inactive).
Next, `CCN1CCOC(=O)C1CC(=O)Nc1cccc(C)c1` (stereo unspecified): -1.33% (inactive); `Cc1ccc2c(c1)C(N1CCCC1=O)CC(c1ccco1)N2` (stereo unspecified): 5.12% (inactive); `O=C(Nc1ccc(OCC(=O)N2CCOCC2)cc1)c1cncc(Br)c1`: -1.75% (inactive).
The value for `Cc1nn2c(c1-c1ccccc1)NC(c1ccco1)=CC2c1ccco1` (stereo unspecified) was 21.4% (inactive).
Next, `O=C1CS/C(=N\N=C\c2ccco2)N1c1ccccc1`: -3.42% (inactive); `COc1ccc(-c2nnc(-c3nc(Nc4ccc(NC(C)=O)cc4)c4ccccc4n3)o2)cc1`: 9.87% (inactive).
As for `C[C@H](CO)N1C[C@H](C)[C@@H](CN(C)C(=O)C2CCCCC2)OCCCC[C@H](C)Oc2ccc(NS(=O)(=O)c3cn(C)cn3)cc2C1=O`, the activity change, negative = inhibition was -7.17% (inactive).
As to `COc1ccc(NC(=O)c2nc(Nc3ccccc3)c3ccccc3n2)cc1`, the activity change, negative = inhibition is 4.26% (inactive).
The value for `Cc1noc(CN(C)C(=O)c2cc(-c3ccco3)nc3c(C)c(Cl)ccc23)n1` was -1.57% (inactive); that for `CCOc1ccc(CNc2nc(-c3nnc(-c4ccc(F)cc4)o3)nc3ccccc23)cc1` was 14.1% (inactive).
The value for `Cc1ccsc1[C@@H]1CCN(Cc2ccc(-c3ccn[nH]3)o2)C[C@H]1O` was 0.0372% (inactive); that for `COc1c(C(=O)O)csc1Br` was -20.4% (inactive); that for `Cc1cc(C)c2c(N)c(C(=O)Nc3cccc4ccccc34)sc2n1` was -1.34% (inactive).
The value for `CN1C(=O)C(c2ccccc2[N+](=O)[O-])C(=O)c2ccccc21` (stereo unspecified) was 3.98% (inactive); that for `O=C(NCc1ccco1)[C@@H]1CSC2c3ccccc3C(=O)N21` (stereo partly specified) was -0.672% (inactive); that for `C[C@H](CO)N1C[C@H](C)[C@@H](CN(C)C(=O)C2CCCCC2)OCCCC[C@H](C)Oc2ccc(NS(=O)(=O)c3ccc(Cl)cc3)cc2C1=O` was 8.52% (inactive).
In the case of `CC1(C)Cc2ccccc2-c2nc(-c3ccccc3)oc(=O)c21`, the activity change, negative = inhibition is -0.338% (inactive).
As to `CCc1nc(OCc2ccco2)c2sc3nc4c(cc3c2n1)COC(C)(C)C4`, the activity change, negative = inhibition was -2.36% (inactive).
